# Compound activity deposited in PubChem BioAssay by several laboratories.
# SENP8 block-1: inhibitors of human SENP8 protease; AID 2540; inhibition, % at 10 µM; Q96LD8; purified SENP8, Z-RLRGG-aminoluciferin cleavage, luminescence; actives 1.2% (n = 330,000); in the data active = inhibition above about 50%
# Target sequence (Q96LD8 whole entry, looked up): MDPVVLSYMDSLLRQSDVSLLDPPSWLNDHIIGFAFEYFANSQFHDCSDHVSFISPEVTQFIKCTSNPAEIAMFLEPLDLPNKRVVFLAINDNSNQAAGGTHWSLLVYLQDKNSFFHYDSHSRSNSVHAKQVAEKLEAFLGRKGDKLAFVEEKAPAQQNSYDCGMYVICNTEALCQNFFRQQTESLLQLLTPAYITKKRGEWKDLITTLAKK
# SENP6 block: SENP6 protease inhibition; inhibition, % at 10 µM; AID 2599; Q9GZR1; Recombinant SENP6 catalytic domain, aminoluciferin luminescence; actives 1.8% (n = 330,000);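 active = inhibition above about 50% at the single tested dose, limit read from the data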;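 also: plate controls were DMSO wells with enzyme for no effect and DMSO wells lacking enzyme for full effect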
# HSP90 refold inh: inhibitors of HSP90 luciferase refolding in rabbit reticulocyte lysate. luciferase refolding luminescence, 3 h. inhibition, % at 5.6 µM. actives 0.91% (n = 290,000). AID 1789;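 active = inhibition above the screen-wide mean plus 3 SD, computed separately per campaign, cut at about 16% in these data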;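 also: 0% = DMSO wells and 100% = 60 µM geldanamycin wells; inhibitors lower the luminescence because luciferase stays unfolded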
# SENP8 block-2: SENP8 (human) protease inhibition; inhibition, % at 20 µM; recombinant SENP8, Nedd8 substrate fluorescence; actives 0.64% (n = 360,000); in the data active = inhibition mostly above about 40%, no sharp cut-off; inactive = mostly below about 27%
# SENP7 inh: inhibitors of human SENP7 protease; Q9BQF6; recombinant SENP7, Z-RLRGG-aminoluciferin luminescence, 40 min; inhibition, % at 5 µM; actives 1.5% (n = 330,000);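 active = inhibition above about 50% at the single test dose, limit read from the data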;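 also: plate controls were DMSO with enzyme for no effect and no enzyme buffer wells for full effect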
# Target sequence (Q9BQF6 706-1050 limits assumed): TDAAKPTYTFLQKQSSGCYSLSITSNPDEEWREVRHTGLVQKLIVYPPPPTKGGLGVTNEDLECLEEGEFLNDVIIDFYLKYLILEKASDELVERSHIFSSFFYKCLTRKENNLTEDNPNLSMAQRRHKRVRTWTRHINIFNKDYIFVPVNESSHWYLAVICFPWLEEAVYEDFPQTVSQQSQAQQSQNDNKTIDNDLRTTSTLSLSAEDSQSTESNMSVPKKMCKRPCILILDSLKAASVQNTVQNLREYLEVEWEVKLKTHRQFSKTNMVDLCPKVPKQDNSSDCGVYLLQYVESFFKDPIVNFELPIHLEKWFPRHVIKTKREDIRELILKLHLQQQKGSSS
# SENP8 confirm: confirmation of human SENP8 protease inhibitors | shares compounds with SENP7 inh | Recombinant SENP8, Z-RLRGG-aminoluciferin luminescence, 60 min | inhibition, % at 12.5 µM | actives 40% (n = 6,200);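 active = mean inhibition across replicates above about 50%, limit read from the data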
# SENP6 confirm: confirmation of human SENP6 protease inhibitors | actives 58% (n = 6,200) | shares compounds with SENP7 inh | AID 488915 | inhibition, % at 12.5 µM | recombinant SENP6, Z-RLRGG-aminoluciferin luminescence
# SENP7 conf: confirmation of human SENP7 protease inhibitors. shares compounds with SENP7 inh. recombinant SENP7, Z-RLRGG-aminoluciferin luminescence, 40 min. inhibition, % at 12.5 µM. actives 69% (n = 6,200). AID 488917
# Casp3 select: inhibits human caspase-3 in SENP selectivity test | purified caspase-3, Z-DEVD-aminoluciferin luminescence, 60 min | actives 60% (n = 6,200) | AID 488918 | shares compounds with SENP7 inh | inhibition, % at 12.5 µM;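 active = mean inhibition above about 50%, limit read from the data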;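 also: plate controls were enzyme with DMSO for no effect and wells without caspase-3 for full effect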
# Luc interf: luminescence interference (SENP counter-screen). AID 488919. inhibition, % at 12.5 µM. shares compounds with SENP7 inh. Pre-incubated SENP8/Z-RLRGG-aminoluciferin, luciferase luminescence interference. actives 39% (n = 6,200);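 active = mean inhibition above about 50% when retested at one dose, limit read from the data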;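 also: plate controls were DMSO wells with completed reaction for no effect and substrate without enzyme for full effect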
# * marks the source's active call; other numbers are inactive results; i = inactive; / = no result given. A selection: hits, their analogues and other compounds. The true share with any hit is near 2.8%.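 The calls were made as follows, unless noted: active = mean inhibition above about 50% in the one-dose retest (limit read from the data); inactive = the rest.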
SMILES,SENP8 block-1,SENP6 block,HSP90 refold inh,SENP8 block-2,SENP7 inh,SENP8 confirm,SENP6 confirm,SENP7 conf,Casp3 select,Luc interf
CCCCOc1ccc(-c2nc(-c3cccnc3)no2)cc1,64*,81*,-4,20,79*,-5,6,23,6,7
CCOc1ccc(N=c2oc3cc(O)ccc3cc2C(=O)NCC2CCCO2)cc1 (stereo not given),-6,2,-3,-286,-5,/,/,/,/,/
O=C(O)c1ccc2nc(C(F)(F)F)[nH]c2c1,-4,-10,4,18,-1,/,/,/,/,/
Cc1ccc(/C=N/NC(=O)c2ccc(-n3cccc3)cc2)o1,5,5,-5,-190,-5,/,/,/,/,/
O=C(Nc1nc2ccc(Cl)cc2s1)c1ccc(Br)o1,30,53*,-3,-274,59*,10,18,7,16,6
Cc1c(Cl)ccc2sc(NC(=O)c3ccco3)nc12,78*,67*,-1,-212,86*,35,86*,72*,54*,20
O=C(O)c1ccc(CSc2nc3ccccc3o2)cc1,54*,75*,0,13,30,66*,64*,86*,83*,70*
O=C1c2ccccc2C(=O)C1c1ccc(O)cc1,-1,46,0,-363,-7,/,/,/,/,/
O=C(Nc1ccc(Cl)cc1Cl)c1cc2ccccc2o1,-15,27,-2,6,59*,14,10,4,4,-5
O=C(O)c1ccc(COc2ccc([N+](=O)[O-])cc2)o1,2,-7,4,12,5,/,/,/,/,/
CCOC(=O)N1CCN(C(=O)Nc2ccc(NC(=O)N3CCN(C(=O)OCC)CC3)cc2)CC1,5,-24,1,11,-9,/,/,/,/,/
COc1cc2c(C(=O)Nc3ccccc3F)cn(C)c(=O)c2cc1OC,4,20,1,18,4,/,/,/,/,/
Cc1ccc(O)c(C(=O)/C=C/c2ccc3c(c2)OCCCO3)c1,3,31,-1,14,-11,/,/,/,/,/
COc1ccc(C=C2SC(=S)NC2=O)cc1,/,/,/,25,/,/,/,/,/,/
O=C(NCCNC(=O)c1ccco1)c1ccc(F)cc1,3,3,0,2,3,/,/,/,/,/
O=C(Nc1ccc(Br)cn1)c1ccc2ccccc2c1,-11,-1,1,0,61*,-9,-7,-2,8,3
CCCCOc1ccc(/C=C2/Sc3ccccc3C2=O)cc1,76*,44,4,-245,71*,3,18,15,12,8
CCNC(=O)COc1ccc(S(=O)(=O)Nc2ccccc2)cc1,4,-8,5,5,-3,/,/,/,/,/
COc1cccc(NC(=O)N2CCN(c3cccc(C)c3C)CC2)c1,-7,-13,1,0,0,/,/,/,/,/
Cc1ccc(C)c(S(=O)(=O)Nc2ccc(O)c(Sc3ncn[nH]3)c2)c1,1,6,1,20,0,/,/,/,/,/
Cc1nc(-c2cc(-c3ccc(Cl)cc3)no2)cs1,68*,76*,0,17,92*,23,30,16,24,1
O=c1c2cc(Br)ccc2nc(-c2ccccc2)n1O,48,62*,4,-3,-3,65*,61*,84*,61*,72*
Cc1ccc(C(=O)NCC(=O)OCN2C(=O)c3ccccc3C2=O)cc1C,-5,-12,/,14,7,/,/,/,/,/
O=C(Nc1ccc(N2CCCC2)cc1)c1ccc(Br)o1,5,11,0,8,7,/,/,/,/,/
Cc1ccc(C2=C/C(=C/c3cccs3)C(=O)O2)cc1,34,74*,4,10,71*,-10,-2,5,19,4
SMILES,SENP8 block-1,SENP6 block,HSP90 refold inh,SENP8 block-2,SENP7 inh,SENP8 confirm,SENP6 confirm,SENP7 conf,Casp3 select,Luc interf
Cc1cccc(/N=C/c2c(O)[nH]c3ccccc23)n1,75*,88*,-1,-3,3,4,73*,94*,72*,38
Brc1ccc2nc(-c3c[nH]c4ccccc34)cn2c1,79*,81*,5,-157,24,49,90*,97*,68*,90*
Cc1c(N=C2N=C(NC(=O)NC(C)(C)C)c3ccccc32)c(=O)n(-c2ccccc2)n1C,-6,-11,-2,9,-1,/,/,/,/,/
CC(=O)N1CCCc2cc(S(=O)(=O)NC(C(=O)NC3CCCCC3)C(C)C)ccc21 (stereo not given),2,-18,1,11,4,/,/,/,/,/
Cn1c(=O)[nH]c2nnc(-c3ccc(Cl)c(Cl)c3)nc2c1=O,97*,96*,4,12,97*,56*,80*,53*,91*,16
CC(=O)N1CCN(c2ccc(NC(=O)/C=C/c3ccccc3)cc2)CC1,-4,-7,4,22,-2,/,/,/,/,/
Cc1cccc(NC(=O)c2ccc3ccccc3n2)c1C,65*,88*,-4,20,77*,13,84*,97*,72*,58*
CCC1CSC(Nc2ccc(C(=O)/C=C/c3cccc(C)c3)cc2)=N1 (stereo not given),-1,54*,0,-109,4,-15,-15,-22,-5,0
CCS(=O)(=O)N1CCCC(C(=O)NCCCOC)C1 (stereo not given),3,5,-1,33,-8,/,/,/,/,/
COc1cccc(-n2nnnc2SCC(=O)NCc2ccc3c(c2)OCO3)c1,2,5,3,16,1,/,/,/,/,/
CC(/C=N\NC(=O)c1cc(C)oc1C)=C\c1ccccc1,72*,-14,-3,14,82*,14,19,24,25,7
CSc1ccc(NC(=O)Nc2cccn(Cc3ccccc3F)c2=O)cc1,44,63*,-1,-190,49,21,9,43,26,-2
C[C@@H]1NC(=O)/C(=C\c2ccccc2Cl)NC1=O,-1,0,1,8,0,/,/,/,/,/
O=C(Nc1nc2ccsc2c(=O)s1)c1ccc(F)cc1,94*,96*,5,-83,100*,37,93*,47,56*,18
COc1cc(/C=N\NC(=O)OC(C)(C)C)ccc1OC(=O)c1ccco1,2,9,1,13,-6,/,/,/,/,/
Cc1cc2[nH]c(=O)cc(-c3ccccc3)n2n1,24,22,3,-299,2,/,/,/,/,/
COc1ccc(C2c3ccc4ccccc4c3Oc3ncn(CCN4CCOCC4)c(=N)c32)cc1 (stereo not given),-13,-16,-3,4,-5,/,/,/,/,/
CSc1nc2sc3c(c2c(=O)[nH]1)CCCC3,-5,-4,-5,-41,-2,/,/,/,/,/
